Screens: PubChem, The Scripps Research Institute Molecular Screening Center
In the library only some 4.1% were active in any assay of this set; here they are far more common.
DAX1 inh-1 – inhibits human nuclear receptor DAX1; P51843; 0.99% of 340,000 active; inhibition, % at 6.75 µM; HEK293 Gal4-DAX1 luciferase reporter, luminescence;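 active means inhibition above the mean over all tested compounds plus 3 SD, cut at about 4.2% in these data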;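 further: inhibition shows as a rise in luminescence from relieved DAX1 repression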
Target sequence (P51843 207-470 limits assumed): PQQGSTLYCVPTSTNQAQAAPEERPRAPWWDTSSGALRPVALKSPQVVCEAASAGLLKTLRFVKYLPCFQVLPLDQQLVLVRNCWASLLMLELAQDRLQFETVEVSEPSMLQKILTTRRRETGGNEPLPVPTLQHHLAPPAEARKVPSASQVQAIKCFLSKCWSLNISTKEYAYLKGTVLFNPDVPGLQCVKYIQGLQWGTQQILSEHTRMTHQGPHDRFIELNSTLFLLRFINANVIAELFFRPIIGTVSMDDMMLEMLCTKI
ssDAF-12 act – activates DAF-12 receptor from parasite S. stercoralis; HEK293 ssDAF-12/GRIP1 lit1-tk-luc reporter, luminescence; % of 3 µM dafachronic acid response; activation, % at 6.8 µM; 1% of 370,000 active; AID 652126;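 active means activation above the mean over all tested compounds plus 3 SD, cut at about 0.9% in these data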
hcDAF12 agonist – activates DAF-12 receptor from parasite H. contortus; HEK293 hcDAF-12 lit1-tk-luc reporter, luminescence; 0% DMSO, 100% Δ7-dafachronic acid; activation, % at 6.8 µM; 1.4% of 370,000 active;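 active means activation above the mean of all tested compounds plus 3 SD, cut at about 5.5% in these data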
hgDAF12 agonist – hgDAF-12 agonism, primary luciferase screen. HEK293 GAL4-hgDAF12 UAS-luciferase reporter, agonist luminescence; normalized to butyrate control. activation, % at 6.8 µM. 1.8% of 370,000 active. AID 687014;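 active means activation above a cutoff set at the mean of all screened compounds plus 3 SD, cut at about 10% in these data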
DAX1 inh-2 – blocks DAX1 repression of SF-1 activated StAR promoter; HEK293T StAR-luciferase reporter, SF-1/DAX-1 repression relief; inhibition, % at 6.8 µM; 1.1% of 370,000 active;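 active means inhibition above the mean over all tested compounds plus 3 SD, cut at about 3.6% in these data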;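 further: higher inhibition means more luminescence from relief of DAX-1 repression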
Large screens that a line does not name were inactive.

CCCc1[nH][nH]c(=O)c1C(c1cccc(Cl)c1)C(C#N)C#N (centres undefined)	DAX1 inh-1 4.5
Cc1ccc(/C=N/Nc2nc(C(C)(C)C)cs2)o1	none
O=C(CSc1ccccn1)Nc1ccc2c(c1)OCO2	none (no result: DAX1 inh-1)
CNC(=S)Nc1cccc(C(=O)O)c1	ssDAF-12 act 1.4
Cc1nn(-c2cccc(Cl)c2)c(Cl)c1/C=N/NC(=O)c1cccs1	DAX1 inh-1 4.7, hgDAF12 agonist 10.8
Nc1ccc(Oc2cc(N)cc(Oc3ccccc3)c2)cc1	DAX1 inh-1 4.6
COc1ccc(C(=O)N(C)C(C)c2nccs2)cc1OC1CCN(C(C)=O)CC1 (centres undefined)	none
CCCn1cnnc1CNC(=O)[C@@H](Cc1ccccc1)NC(=O)[C@H]1O[C@@H](n2ccc(=O)[nH]c2=O)[C@H](O)[C@@H]1O	none (no result: DAX1 inh-1)
O=C(Nc1cnc2sccn2c1=O)c1ccccc1Cl	DAX1 inh-2 3.9
COc1ccc(C(C(=O)NC(C)(C)C)n2c(=O)c(-c3ccco3)nc3ccccc32)cc1 (centres undefined)	ssDAF-12 act 1.5 (no result: DAX1 inh-1)
CCOC(=O)c1cnc2c(ccc3ccccc32)c1NCCCN(C)C	DAX1 inh-1 8.1, hgDAF12 agonist 13
Cc1ccc(OCc2nnc(SCC(=O)c3ccc4ccccc4c3)n2-c2ccc(Cl)cc2)cc1	none (no result: DAX1 inh-1)
Cc1ccsc1/C=N/Nc1ccc(C(=O)O)cc1	hcDAF12 agonist 6.4
COc1ccc(CCCC(=O)O)c(C)c1	ssDAF-12 act 1.5
N#C/C(=N\Nc1ccc([N+](=O)[O-])cc1)C(=N)N1CCOCC1	none
O=C(OC12CCCN(C1)/C(=C/c1ccc(Cl)cc1)C2)c1ccc(Cl)cc1 (centres undefined)	none (no result: DAX1 inh-1)
CC(=O)Nc1ccccc1OCC(=O)NC(C)c1ccccc1 (centres undefined)	ssDAF-12 act 1.0
COC(=O)[C@]12C[C@H](CC(=O)NCc3cccs3)C(=O)N(Cc3ccccc3)C1=C[C@H](COCc1ccccc1)O[C@@H]2C	hgDAF12 agonist 11.0 (no result: DAX1 inh-1)
COc1ccccc1C(=O)NCCC(=O)NNC(=O)Cn1ccc(C(F)(F)F)n1	none
Nc1ccc2nc(COc3ccccc3)[nH]c2c1	hcDAF12 agonist 6.5
CC(C)(C)OC(=O)C[C@@H]1C/C=C\C[C@@H](CC(=O)N[C@H](CO)Cc2ccccc2)C(=O)N2CCC[C@H]2COC1=O	none
O=C(Cn1ccc([N+](=O)[O-])n1)N1CCCCC1	DAX1 inh-1 5.5
Nc1ccc2nc(SCC(=O)c3ccccc3)sc2c1	ssDAF-12 act 1.3
CCOCC(=O)Nc1ccc([N+](=O)[O-])cc1Cl	none (no result: DAX1 inh-1)
CCC1(c2ccccc2)NC(=O)N(CC(=O)N2CC(=O)Nc3ccccc32)C1=O (centres undefined)	none
COc1cc(CC(=O)N2CCN(C(=O)C3CCCO3)CC2)cc(OC)c1OC (centres undefined)	none
Cc1nc2nc(C)c(C)nc2nc1C	none (no result: DAX1 inh-1)
O=C(Cc1csc(Nc2nc(=S)[nH]c3ccccc23)n1)NCc1cccc(Cl)c1	hcDAF12 agonist 6.5
COc1ccc(C(C)=O)cc1CN1C(=O)NC(CC(C)C)C1=O (centres undefined)	DAX1 inh-1 4.4
Cc1nc(CCNC(=O)C2CCC(=O)N(Cc3ccc(Cl)cc3)C2)sc1C (centres undefined)	none
Cn1cc(CC(=O)Nc2ccc(Nc3cccnc3)cc2)c2ccccc21	none (no result: DAX1 inh-1)
CC1(C)CC(=O)c2sc(NC(=O)C(C)(C)C)nc2C1	ssDAF-12 act 1.5
Cc1ccc2oc(=O)c3cnn(CC(=O)N4CCc5ccccc5C4)c3c2c1	DAX1 inh-1 6.3
C=CCN1CC(COCc2ccccc2)OCCS1(=O)=O (centres undefined)	none (no result: DAX1 inh-1)
Cc1cccc(CN2C(=O)c3ccccc3S(=O)(=O)c3ccc(C(=O)NCCCN4CCCC4)cc32)c1	none
COc1cccc(C2=CC(=O)CC(c3ccco3)C2)c1 (centres undefined)	none
O=C(Nn1c(-c2ccc(Br)cc2)nc2ccccc2c1=O)c1ccncc1	hgDAF12 agonist 13
CCCc1cc(=O)n2[nH]c(-c3ccc(C)cc3)cc2n1	DAX1 inh-2 4.0
CCCCOC(=O)Nc1ccc(C(N)=O)cc1	DAX1 inh-1 4.3
O=C(CCc1ccccc1)NC(=S)Nc1cccc(C(=O)O)c1	DAX1 inh-2 4.0
CC(C)n1c(NCc2nc3ccccc3n2C)nc2ccccc21	none
CCCCN(C(=O)C1=CC=CN2CCS(=O)(=O)N=C12)c1ccccc1	none
Cc1cc(C)cc(NC(=O)[C@H](Cc2c[nH]c3ccccc23)NC(=O)[C@@H]2Cc3ccccc3CN2)c1	hcDAF12 agonist 6.2
CC(=O)Nc1cccc(C(C)C2=CCCCC2)c1 (centres undefined)	none (no result: DAX1 inh-1)
CC(=O)Nc1nnc(COc2ccccc2)s1	none
CCCCCCCCN1C(=O)N2Cc3ccccc3C2CS1(=O)=O (centres undefined)	none (no result: DAX1 inh-1)
CCN(CC)C(=O)Cn1nc(Cc2ccncc2)c2ccccc2c1=O	none (no result: DAX1 inh-1)
COc1ccc(CNC(=O)CN2CCN(S(=O)(=O)c3ccccc3)CC2)cc1	none
COc1ccc(N(CC(=O)Nc2cccc([N+](=O)[O-])c2C)S(C)(=O)=O)cc1OC	none
c1ccc(N2CCN(c3nccn4ccnc34)CC2)nc1	DAX1 inh-2 4.0 (no result: DAX1 inh-1)
Cc1ccc(OCc2nnc(SCC(=O)Nc3ccc(S(=O)(=O)Nc4cc(C)nc(C)n4)cc3)n2Cc2ccco2)cc1	none (no result: DAX1 inh-1)
COC(=O)c1ccc(C2NC(C(=O)O)CS2)cc1 (centres undefined)	DAX1 inh-1 4.6
COc1ccc2nc(SCC(=O)NC(C)(C)C)[nH]c2c1	none
Cc1ccc(NC(=O)c2ccc3c(c2)nnn3C)cc1	none
CCOC(=O)C1CCN(C(=O)c2cc3c(ccc4ccccc43)o2)CC1	DAX1 inh-2 4.1
CN(C)/C=N/c1ncnc2c1cnn2-c1ccc(C(F)(F)F)cn1	hgDAF12 agonist 10.9
CCC[C@H]1[C@@H](NC(=S)Nc2ccccc2Cl)CC[C@@]23CCCN2C(=O)CCC[C@@H]13	none (no result: DAX1 inh-1, DAX1 inh-2)
O=C1NC(=S)N/C1=C/c1cccnc1	hgDAF12 agonist 12
COc1cccc(/C=N/NC(=S)Nc2cccc(C(=O)O)c2)c1	ssDAF-12 act 1.6
Cc1occc1C(=O)Nc1ccc(Br)cc1F	hgDAF12 agonist 11.7
CCOc1ccc(C(=O)NC2C(=O)N3C(C(=O)O)=C(COC(C)=O)CSC23)cc1OCC (centres undefined)	DAX1 inh-2 4.4
Cc1cccc(C)c1NC(=O)CCN1C(=O)C2C3CCC(C3)C2C1=O (centres undefined)	none
CCn1c(C(C)NC(C)=O)nc2ccccc21 (centres undefined)	hgDAF12 agonist 12
CC(C)c1ccc(NC(=O)N(CCc2nc3ccccc3[nH]2)C2CCCC2)cc1	ssDAF-12 act 0.9
COCCNC(=O)C1(S(=O)(=O)c2ccccc2)CC=CC1	none
Cn1c(C(=O)NCCc2c[nH]c3ccccc23)cc2sccc21	ssDAF-12 act 2.5, hcDAF12 agonist 5.9, hgDAF12 agonist 12
COc1cc(Cl)ccc1OCc1cc(C(=O)N2CCN(C3CCCCC3)CC2)no1	none
O=C(N/C(=C/C=C/c1ccccc1)C(=O)N1CCOCC1)c1ccccc1Cl	hcDAF12 agonist 6.0
Cc1ccc(OCC(O)CN2C(=O)NC(C)(C)C2=O)cc1C (centres undefined)	hgDAF12 agonist 11
